Sfp inh: Sfp phosphopantetheinyl transferase inhibition. AID 1490. 3.5% of 310,000 active. Biochemical Sfp PPTase activity, qHTS. Potency, µM, most hits filed as inhibitors;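 also: the enzyme is Sfp with the accession as filed and its product quenches rhodamine fluorescence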
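With Hepes-Na pH 7.6 buffer containing 10 mM MgCl2, Sfp (15 nM) modified BHQ-2-YbbR (12.5 uM) using rhodamine-CoA (5 uM). Two reads 30 minutes apart at 525/598 nm yielded each well's rate.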
Tau fluor cs: counter-screen for tau fibril formation inhibitors. AID 1463. 0.93% of 280,000 active. tau K18 P301L Alexa594 fluorescence, heparin fibrillization. Potency, µM (series often up to 57.7 µM); also: nearly all actives have a fitted effect of over 55% in size
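Human tau K18 P301L (15 uM unlabeled, 0.24 uM Alexa 594-labeled) in 100 mM sodium acetate pH 7 with 20 uM heparin, 6 hr at 37 C. ThT 30 uM added, 1 hr ambient; Alexa 594 FP and total fluorescence read at 555/632 nm.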
FBPA coupling cs: counter-screen for Giardia aldolase inhibitors: coupling enzyme system. coupling enzyme system counterscreen, AmpLite Red fluorescence. activity change, negative = inhibition, % at 58.2 µM, hits read low. 0.67% of 290,000 active; in the data active = activity change below about -30%
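Counterscreen lacking aldolase: glyceraldehyde-3-phosphate coupling-enzyme reagent preincubated 10 min at RT with compound (at 57.5 uM final), then substrate/coupling system with AmpLite Red added; fluorescence read at 525/598 nm after 20 min RT.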
Tau fibril ThT: inhibitors of human tau fibril formation, thioflavin T binding; P10636; recombinant tau K18 P301L (four-repeat tau fragment), heparin-induced fibrillization, ThT fluorescence; Potency, µM (titrated, usually from 57.4 µM), most hits filed as inhibitors; 2.1% of 270,000 active; also: nearly all actives have a fitted effect of over 55% in size
Target sequence (P10636 561-689 P618L limits assumed): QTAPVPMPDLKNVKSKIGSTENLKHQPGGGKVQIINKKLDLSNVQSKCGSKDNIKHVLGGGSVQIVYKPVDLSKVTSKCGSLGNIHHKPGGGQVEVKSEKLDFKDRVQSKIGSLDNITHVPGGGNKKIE
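Heparin-induced (20 uM) aggregation of recombinant human K18 P301L tau, 15 uM unlabeled with 0.24 uM labeled, pH 7 acetate buffer, 6 hr at 37 C with compound. Fibrils quantified by 30 uM ThT fluorescence after 1 hr ambient incubation.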
Tau FP inhib: tau fibrillization inhibition (FP). Potency, µM (titrated, usually from 57.7 µM), actives largely listed as inhibitors. K18 P301L tau heparin fibrillization, Alexa594 FP, 6 h. P10636. 0.39% of 280,000 active; also: nearly all actives have a fitted effect of over 55% in size
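Human tau K18 […] P301L fragment, 15 uM unlabeled plus 0.24 uM Alexa 594-labeled tau (final), with compound and 20 uM heparin in 100 mM sodium acetate pH 7; 6 hr at 37 C, then Alexa 594 FP read.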
Numbers stand for hits; 0 = inactive; ? = inconclusive; - = not tested or not shown; ! = not confirmed by another sample; [ ] = another dose, or the depositor's remark. Compounds with a hit are over-represented: about 5.2% of the library has one in this group of screens. Unless noted, calls follow the shape of the dose curve; as a rule, active = well fitted curve in the direction sought with a large enough effect; inconclusive = small, poorly fitted or top-dose-only effect, or another doubt; inactive = no such curve, though single readings can be large; an effect the other way counts as inactive or inconclusive.

SMILES	Sfp inh	Tau fluor cs	FBPA coupling cs	Tau fibril ThT	Tau FP inhib
CC(=O)c1sc(NC(=O)CCNC(=O)c2ccco2)nc1-c1ccccc1	0	-	-	-	-
Cc1cccc(C(=O)N=c2c(C#N)cc3c(=O)n4cccc(C)c4nc3n2Cc2ccco2)c1	28µM	0	0	?	0
Cc1cc(C)cc(NC(=O)N2CCC(CN3CCc4ccccc4C3)CC2)c1	-	0	-	0	0
Cc1ccccc1CN1c2ccccc2-c2nc(SCC(=O)c3ccccc3)ncc2S1(=O)=O	-	0	-	0	0
COc1ccc(C(=O)Nc2cc3cc(Cl)ccc3oc2=O)cc1OC	-	0	-	0	0
CC(C)c1ccc(O)c(N)c1	11.2µM	0	0	0	0
CCOC(=O)c1ccc(NC(=O)c2cc(C)nc3ccccc23)cc1	0	-	0	-	-
O=C(NCCn1cc(SCc2ccc(F)cc2)c2ccccc21)c1c(F)cccc1F	0	?	-39	?	0
CCOc1ccc(N2CSC(=S)N(c3ccc(OCC)cc3)C2)cc1	35µM	0	0	?	0
CCCCN1C(=O)C(O)(c2c(C)[nH]c3ccccc23)c2ccccc21 (stereo not drawn)	-	0	-	0	0
CNC(=O)/C(C#N)=c1\s/c(=C/C(=O)OC)c(=O)n1-c1ccccc1	0	0	0	0	0
COc1ccc2[nH]c3c(N4CC(C)OC(C)C4)ncnc3c2c1 (stereo not drawn)	0	0	0	0	0
CCOc1ccc(NC(=O)Nc2cc(-c3ccccc3)sc2C(=O)OC)cc1	0	?	0	?	0
Cc1cccc(N2CCN(C(=O)CCS(=O)(=O)c3ccc4c(c3)CC(=O)N4C)CC2C)c1 (stereo not drawn)	-	0	-	?	0
COc1ccc(NC(=O)Nc2cccs2)cc1Cl	45µM	10µM[quencher]	0	?	?
CCC(=O)c1ccc(NC(C)=O)cc1O	0	0	0	0	0
CN1CCN(c2ncc3c(n2)CCN(Cc2ccccc2Cl)C3)CC1	-	0	-	0	0
O=C(CSc1ccc(-c2ccco2)nn1)NCc1ccc(Cl)cc1	0	0	0	?	0
Cc1ccc(C(=O)COC(=O)c2ccc3c(c2)C(=O)N(c2cccc4ncccc24)C3=O)cc1	79.4µM	0	0	?	0
Cc1ccc(C2=NN(CC(=O)NC(C)c3ccccc3)C(=O)CC2)cc1 (stereo not drawn)	-	0	-	0	0
Cn1c(/C(C#N)=C/c2ccccc2Br)nc2ccccc21	-	0	-	?	0
N/C(=N\OC(=O)COc1ccc2ccccc2c1Br)c1ccccn1	56µM	?	0	?	0
C=CCn1c(NS(=O)(=O)c2ccccc2)c(S(=O)(=O)c2ccc(C)cc2)c2nc3ccccc3nc21	39.8µM	0	-58.6	0	0
Nc1nc(-c2ccc(-n3nncc3-c3ccco3)cc2)cs1	0	0	0	0	0
COc1ccc(Nc2c3c(nc4ccc(NC(=O)/C=C/c5cccc(OC)c5OC)cc24)CCCC3)cc1OC	-	?	-	14µM	0
SMILES	Sfp inh	Tau fluor cs	FBPA coupling cs	Tau fibril ThT	Tau FP inhib
Cc1ccc2nc(/C(C#N)=C/c3cccc(Br)c3)[nH]c2c1	-	?	-	5µM	0
Cc1ccc(-n2c(-c3cc(C)n(C)n3)n[nH]c2=S)cc1	?	0	0	0	0
C=CCNC(=S)N/N=C(\C)c1cccc(NC(C)=O)c1	50µM	0	0	0	0
COc1cc([N+](=O)[O-])cc(/C=N/NC(=O)c2ccc(NC(=O)c3ccc(C)cc3)cc2)c1O	0	?	0	2µM	0
COc1ccc(/C=N/Nc2nnc(C)n2N)cc1OC	0	0	-40	28µM	?
O=C(O)c1cc(/C=C/c2ccc(N3CCOCC3)cc2)nc2ccccc12	0	0	0	?	0
O=C(/C=C/Nc1ccc(Oc2ccccc2)cc1)c1ccco1	50µM	?	0	?	0
O=C1Nc2ccc(I)cc2/C1=C/c1cc(Br)c(O)c(Br)c1	?	14.1µM![quencher]	0	3.98µM	?
O=C(c1cccnc1)N1CCN(Cc2ccc3ccccc3c2)CC1	0	-	0	-	-
COC(=O)C1=C(C)N(Cc2ccco2)C(=O)/C1=C\c1ccc([N+](=O)[O-])cc1	20µM	?	0	13µM	?
Cc1ccc(/C=C/C(=O)NCCc2c[nH]c3ccccc23)o1	28.2µM	0	0	?	0
COc1cccc(C(=O)CC2(O)C(=O)N(Cc3ccccc3)c3ccccc32)c1 (stereo not drawn)	-	0	-	0	0
O=C(O)/C=C/c1ccc([N+](=O)[O-])o1	0	0	0	0	0
Cn1cccc1C(=O)N1CCC2(CC1)CN(C(=O)Nc1cccc(C#N)c1)C2	0	-	0	-	-
COc1ccc(Nc2nc(-c3ccccc3)nc3ccccc23)c(OC)c1	0	25µM[quencher]	0	?	0
Cc1ccc(C)c(C(C)NC(=O)CC#N)c1 (stereo not drawn)	0	0	0	0	0
Cc1ccc(/C=C2\Sc3ccccc3C2=O)s1	0	0	0	3.16µM	0
O=C(CCCSc1ccccc1)Nc1nc(-c2ccco2)c(-c2ccco2)s1	15.8µM	?	0	?	0
O=C1C=C(NC2=CC3OC(c4ccccc4)OCC3OC2=O)CCC1 (stereo not drawn)	0	0	0	28µM	?
Cc1ccc(/C=N/NC(=O)C(C)Oc2cccc3ccccc23)o1 (stereo not drawn)	56.2µM	-	0	-	-
COc1c(OC(C)=O)ccc(/C=C/c2ccc3cccc(OCc4ccccc4)c3n2)c1[N+](=O)[O-]	0	?	0	?	0
COc1cccc(OCCSc2nnc3sc4ccccc4n23)c1	0	0	-42	?	0
CSc1ccc(CCNC(=O)Cn2ncn3c(cc4ccccc43)c2=O)cc1	-	0	-	0	0
O=C(Nc1cccc(Cl)c1)Nc1cccc(Cl)c1	0	0	0	0	?
Cc1ccc(S(=O)(=O)N(C(=O)c2ccco2)c2cc3sc(=O)oc3c3ccccc23)cc1	8.9µM	?	0	14µM	22µM
O=C(O)CSc1cc(NS(=O)(=O)c2ccc(Br)cc2)c2ccccc2c1O	39.8µM	-	-43.6	-	-

Screening data deposited in PubChem by National Center for Advancing Translational Sciences (NCATS).
